Shown are actives, neighbours in structure and some others; about 1.4% of the full set was active somewhere.
AID504770: E. coli YBA685 growth inhibition, screen for V. cholerae RctB inhibitors; E. coli YBA685 rctB-dependent plasmid, OD600 growth, 3 h; hits give low values; z-score (no concentration beside the values); AID 504770; actives 0.27% (n = 130,000); in the data active = z-score below about -2, passing the limit was not always enough
MenB inh: inhibitors of Mycobacterium tuberculosis MenB enzyme. P9WNP5. MenB enzyme assay, absorbance read-out. inhibition, % (test concentration not listed). actives 0.43% (n = 100,000). AID 540299; in the data active = inhibition above about 21%, passing the limit was not always enough
Mtb MbtI inh: MbtI salicylate synthase inhibition | P9WFX0 | AID 493033 | purified MbtI enzyme, fluorescence intensity read-out | inhibition, % (concentration not given with the values) | actives 0.89% (n = 100,000); in the data active = inhibition mostly above about 56%, no sharp cut-off; inactive = mostly below about 77%
PV pol inh: poliovirus RNA polymerase inhibition. % elongation, % (compound at 16.7 µg/mL). poliovirus polymerase elongation, fluorescence polarization; hits give low values. P03300. actives 0.66% (n = 150,000); in the data active = % elongation below about 90%
Target sequence (P03300 1749-2209 limits assumed): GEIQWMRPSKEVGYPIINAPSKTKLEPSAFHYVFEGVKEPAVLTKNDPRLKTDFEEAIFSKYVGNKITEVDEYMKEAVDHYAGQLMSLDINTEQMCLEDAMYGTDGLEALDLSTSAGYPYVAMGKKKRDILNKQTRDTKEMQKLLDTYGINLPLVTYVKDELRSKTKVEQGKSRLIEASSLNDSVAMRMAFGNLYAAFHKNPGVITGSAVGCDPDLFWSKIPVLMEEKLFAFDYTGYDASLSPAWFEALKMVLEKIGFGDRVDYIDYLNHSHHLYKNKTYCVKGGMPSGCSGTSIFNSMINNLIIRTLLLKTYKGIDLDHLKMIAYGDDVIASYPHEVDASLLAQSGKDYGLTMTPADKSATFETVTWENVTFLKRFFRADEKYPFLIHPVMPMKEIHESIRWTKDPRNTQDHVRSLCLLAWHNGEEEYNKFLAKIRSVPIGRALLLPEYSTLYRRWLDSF
Each line names hits and unclear results; the compound was inactive in the other large screens; ! = not confirmed by another sample.

Cc1ccc(C)c(SCC(=O)NC(C)C(c2cccs2)N2CCCC2)c1 (stereo unspecified)	none (no result: MenB inh)
CN(CC(=O)O)C(=S)c1ccccc1	Mtb MbtI inh 54.0, PV pol inh 76.0
Cc1cc(C)cc(NC(=O)c2sc3nc(-c4cc5ccccc5oc4=O)[nH]c(=O)c3c2C)c1	none (no result: AID504770, MenB inh, Mtb MbtI inh)
CN1C(=O)Cc2cc(S(=O)(=O)CCC(=O)Nc3ccccc3)ccc21	PV pol inh -22.0 (no result: AID504770, MenB inh, Mtb MbtI inh)
O=C(c1ccc2nonc2c1)N1CCN(c2ccccc2)CC1	none (no result: MenB inh, Mtb MbtI inh, PV pol inh)
CCCCC1(O)CCN(Cc2ccccc2)CC1	none (no result: MenB inh, Mtb MbtI inh, PV pol inh)
N#Cc1ccc(-c2cccnc2)n(CC(=O)N2CCOCC2)c1=O	MenB inh 42.2
CSc1cccc(NC(=S)N(C)C)c1	Mtb MbtI inh 74
CC(C(=O)Nc1ccc(F)cc1)C1SC(=O)NC1=O (stereo unspecified)	none
N=C(N)c1cccc(NC(=O)Nc2cccc(C(=N)N)c2)c1	PV pol inh 88.0 (no result: Mtb MbtI inh)
Cc1nnc(SCC(=O)Nc2ccccc2)n1N	none (no result: MenB inh, Mtb MbtI inh, PV pol inh)
O=C(Nc1nccs1)c1cccc(Cl)c1	none
COc1cccc(C(=O)CS)c1	Mtb MbtI inh 86.7
O=C1C=CC(=O)N1c1ccccc1Sc1ccccc1	Mtb MbtI inh 99 (no result: MenB inh)
CC1=NN(c2ccccc2)C(=O)C1C(=O)O (stereo unspecified)	none
Cc1ccc(S(=O)(=O)NCCSc2cc(C(F)(F)F)nc3ccccc23)cc1	none
Nc1sc(=S)nc2ccccc12	Mtb MbtI inh 51.8
CCSc1cc(C(F)(F)F)nc2cc(C(C)(C)C)nn12	Mtb MbtI inh 87
CC(C)(C(=O)Nc1ccc2c(c1)OCO2)C(=O)Nc1ccc2c(c1)OCO2	MenB inh 41
CC(C)C(Sc1nncn1C(C)C)C(=O)NC(N)=O (stereo unspecified)	none
O=C(N=Nc1[nH]c2ccccc2c1O)c1ccc(Cl)cc1	none
CC(C)(C)NC(=O)c1cccs1	none (no result: MenB inh, PV pol inh)
COCCN1C(=O)c2ccccc2C1=O	none
Cc1cccc(-c2nnc(C3CCNCC3)o2)c1	Mtb MbtI inh 78
O=C1CC(N2CCCC2)C(=O)N1c1ccccc1 (stereo unspecified)	Mtb MbtI inh 63
CCO/C=C1/C(=O)N(c2ccc(OC)cc2)C(=O)c2ccccc21	PV pol inh 82.0
O=C(NC1(O)C(=O)c2ccccc2C1=O)c1cnn(-c2ccccc2)c1C(F)(F)F	PV pol inh 48
O=C(CNc1cccc(C(F)(F)F)c1)N/N=C/c1ccc2c(c1)OCO2	none
Cn1c(SC(C#N)Cc2ccccc2)nnc1-c1ccc(C(C)(C)C)cc1 (stereo unspecified)	none
CCO/C=C1/C(=O)N(c2ccc(Cl)cn2)C(=O)c2ccccc21	PV pol inh 85
COc1cccc(C2CC(=O)NC(SC)=C2C#N)c1 (stereo unspecified)	none
CCCSCC(=O)Nc1ccc(C)cc1C	none
CC1CCN(C(=O)c2ccc3c(c2)C(=O)N(CCC2=CCCCC2)C3=O)CC1	none
COCCOc1ccc(C(F)(F)F)cc1Nc1nc2ccccc2o1	PV pol inh 87
COc1cccc(CO)c1OCc1ccccc1F	none
COc1cc(/C=C2\SC(=O)NC2=S)ccc1O	Mtb MbtI inh 79
N#CSCC(=O)c1cccs1	AID504770 -3.7, PV pol inh 85 (no result: Mtb MbtI inh)
C=CCN(CC=C)S(=O)(=O)c1ccc(C(=O)Nc2sc3c(c2C(N)=O)CCN(C(C)C)C3)cc1	none (no result: MenB inh, Mtb MbtI inh, PV pol inh)
CCC(CC)NC(=O)COc1ccc(Cl)cc1Cl	none (no result: MenB inh)
Cc1ccc(NC(=S)C(C#N)C(N)=O)cc1Cl (stereo unspecified)	Mtb MbtI inh 74
COc1ccc(NC(=O)C(C)n2nnc3sc(-c4ccccc4)cc3c2=O)cc1Cl (stereo unspecified)	PV pol inh 76 (no result: AID504770, MenB inh, Mtb MbtI inh)
O=C(/C=C/c1ccccc1)Nc1ccc2c(c1)OCO2	none
NCCS	Mtb MbtI inh 51
Cc1cc(C)n(CC(C)O)c(=O)c1C#N (stereo unspecified)	none
O=C(Sc1nc2ccccc2o1)c1ccccc1	Mtb MbtI inh 95.2
CCOC(=O)N=c1oc2cc(Cl)c(Cl)cc2o1	Mtb MbtI inh 96
Cc1ccccc1NC(=O)/C=C\C(N)=O	Mtb MbtI inh 99
Fc1ccccc1Nc1nc(NCc2ccccc2)c2ccccc2n1	none
CCN(CC)P1(=S)N(c2ccccc2)N=C2C=C(C)c3ccccc3N21 (stereo unspecified)	PV pol inh 68
CC(O)c1nc2cc3ccccc3cc2[nH]1 (stereo unspecified)	MenB inh 34
N#Cc1ccc(Sc2ccc(C#N)c(C#N)c2)cc1C#N	Mtb MbtI inh 100
S=c1nc(-c2cccs2)cn[nH]1	Mtb MbtI inh 74
CCOC(=O)c1c(NC(=O)c2ccc(S(=O)(=O)N(C)C)cc2)sc2c1CCN(C)C2	none (no result: AID504770, MenB inh, Mtb MbtI inh)
S=C(S)N1CCCCC1	AID504770 -5.15 (no result: MenB inh, Mtb MbtI inh, PV pol inh)
CC(=NCCSCc1nc[nH]c1C)c1c(C)[nH]n(-c2nc3ccccc3s2)c1=O	none
Cc1cccc(NC(=O)CN(C2=NC3CS(=O)(=O)CC3S2)c2ccccc2)c1 (stereo unspecified)	none
CCOC(=O)c1ccc(N2N=C(C(F)(F)F)/C(=C/c3ccc(OCC)c(OCC)c3)C2=O)cc1	none (no result: Mtb MbtI inh)
CC/C(C)=N/Nc1ccc(S(=O)(=O)N(CC)CC)cn1	none
O=C(CCS(=O)(=O)Cc1ccccc1)Nc1nccs1	none
Cc1ccc2nc(-c3ccc(Br)o3)c(Nc3ccc4c(c3)OCCO4)n2c1	none
CCOc1cc(CNCC(c2ccc(OC)cc2)N2CCCCC2)ccc1OC(C)C(=O)N(C)C (stereo unspecified)	MenB inh 49
C=CCNC(=S)C(=O)Nc1ccccc1	PV pol inh 81.0 (no result: Mtb MbtI inh)
S=c1[nH]nc(NC2CC2)s1	Mtb MbtI inh 89.0
Cc1cc(C)cc(OC(=O)c2cccnc2)c1	none
COc1ccc(NC(=O)Cn2c(SCc3ccccc3F)nc3ccncc32)c(OC)c1OC	none (no result: MenB inh, Mtb MbtI inh, PV pol inh)
CC(=O)Oc1ccc2cc(-c3ccc4c(c3)OCCO4)c(=O)oc2c1	none
CC(NS(=O)(=O)c1ccc2c(c1)c(=O)n(C)c(=O)n2C)C(=O)N1CCN(c2ccc(Cl)cc2)CC1 (stereo unspecified)	none (no result: MenB inh, Mtb MbtI inh, PV pol inh)
O=C1C=C2C(=CCOC2O)O1 (stereo unspecified)	AID504770 -5.2
Cc1ccc(C(=O)NC2(O)C(=O)c3ccccc3C2=O)cc1C	none (no result: MenB inh, Mtb MbtI inh, PV pol inh)
O=C(NC1CCCCC1)Sc1ccc(Cl)cc1	Mtb MbtI inh 75.6
O=C(/C=C1\SC(=O)NC1=O)Nc1nccs1	none (no result: MenB inh, Mtb MbtI inh, PV pol inh)
COC(=O)CSc1nc2ccccc2s1	none
CC(C)N(C(=O)CSc1nncn1-c1ccccc1)c1ccccc1	none
CC(c1nc2ccccc2c(=O)[nH]1)N1CCN(Cc2ccc(Cl)s2)CC1 (stereo unspecified)	PV pol inh -3.0
COCCn1c(C)cc(/C=N/n2c(C)nc3ccccc3c2=O)c1C	none
NC(=S)NCCc1ccccc1	Mtb MbtI inh 83.0, PV pol inh 86.0
COc1ccc(C2CC(=O)N3CN(C4CCCCC4)CSC3=C2C#N)cc1 (stereo unspecified)	PV pol inh 75 (no result: AID504770, MenB inh, Mtb MbtI inh)
Cc1cc(C)nc(SCC(=O)C2CC2)n1	none (no result: Mtb MbtI inh)
CCOC(=O)c1sc(N=NC2=C(O)CCCC2=O)c(C(=O)OCC)c1C	PV pol inh 42
Cc1ccc2oc(-c3ccccc3C(=O)O)cc(=O)c2c1	none (no result: MenB inh, Mtb MbtI inh, PV pol inh)
O=C1N=c2ccccc2=C1c1sc(=S)[nH]c1O	Mtb MbtI inh 84.5
CC1COc2c(N3CCN(C)CC3)c(F)cc3c(=O)c(C(=O)OCc4ccccn4)cn1c23 (stereo unspecified)	AID504770 -4.6
Nc1nnc(SCC(O)Cn2c3c(c4ccccc42)CCCC3)s1 (stereo unspecified)	MenB inh 25 (no result: Mtb MbtI inh)
N#Cc1ccc(-c2ccccc2)[nH]c1=O	none
COc1ccc(NC(=O)CSc2ncccc2C(=O)Oc2ccccc2Cl)cc1OC	none
Cn1cccc1/C=C/C(=O)O	PV pol inh 76
COc1ccccc1N1C(=O)NC(=O)/C(=C\C=C\c2ccco2)C1=O	Mtb MbtI inh 72.8

Bioassay records deposited in PubChem BioAssay by ICCB-Longwood Screening Facility, Harvard Medical School.
